According to PubChem BioAssay AID743279 (National Center for Advancing Translational Sciences (NCATS), 2014):
Hit rate of the full screen: of about 360,000 compounds, about 17,000 (4.7%) were called active. Not shown: some 5% with an inconclusive outcome. The sample holds actives, similar compounds and a random draw of the others, so the mix is not that of the screen. Rule as the data show it: active = activity change below about -50%; inconclusive = mostly about -30% to -49%; inactive = weaker than that.

test: qHTS for Inhibitors of Inflammasome Signaling: IL-1-beta AlphaLISA Primary Screen; settings: THP-1 LPS/ATP IL-1B secretion, 16 h; at 57.5 µM, hits give low values
From the text: Inflammasomes are a set of intracellular multi-protein complexes that enable autocatalytic activation of inflammatory caspases and drive the innate immune response to counter harmful agents. […] A qHTS assay, based on AlphaLISA technology, was developed to screen the Molecular Libraries Small Molecule Repository (MLSMR) to look for novel inflammasome inhibitors. The assay detects IL-1B using AlphaLISA anti-IL-1B acceptor and donor beads. A decreased emission signal, indicating reduced IL-1B secretion, is the desired outcome for this assay. NIH Chemical Genomics Center [NCGC] NIH Molecular Libraries Probe Centers Network [MLPCN] MLPCN Grant: MH095513 Assay Provider: Shyam Biswal Ph.D., Johns Hopkins University Immunity. 2012 Jul 27;37(1):85-95. PMID: 22819042 [2] Curr Pharm Des. 2012;18(16):2320-8. PMID: 22390695
Three microliters containing 3000 THP-1 cells were dispensed into the wells of solid, white, tissue culture treated Greiner 1,536-well plates. Library compounds and positive control, Glyburide, were pin-transferred (23 nL) by a Kalypsys pin-tool equipped with a 1,536-pin array, resulting in final compound concentration ranges of 2.5 nM to 57.5 uM. After 1 hr of cell culture incubation (37 °C, 5% CO2), 1 microL of 1 microg/mL lipopolysaccharide (250 ng/mL, final) and 5 mM ATP (1.25 mM, final) were added to stimulate the cells. After 16 hr of cell culture incubation with the compounds, 1.5 uL of anti-IL-1B acceptor beads (6 ug/mL, final) and biotinylated antibody (0.6 nM, final) were added to the plate, followed by a 1 hr incubation at ambient temperature. To detect the secreted IL-1B, 1.5 uL of AlphaLISA SA-Donor beads (24 ug/mL, final) were added, followed by 30 min of incubation in the dark at ambient temperature. The AlphaLISA signal was read by a PerkinElmer EnVision plate reader with an ultrasensitive luminescence detector and 1536 Plate HTS AlphaScreen aperture (excitation of 680nm and emission of 615nm).
% is scaled to controls: 0 for no effect and ±100 for the full control effect.

SMILES | activity change
CCOC(=O)c1c(Cc2ccc(Cl)cc2)c[nH]c1C | -74.6% (active)
c1cc(-c2ccc3[nH]ccc3c2)n2ccnc2c1 | 10.3% (inactive)
COc1cc(F)ccc1-c1cc(C(=O)NCC2CCCCC2)[nH]n1 | -19.4% (inactive)
CCCNC(=O)C1(C)CCN(C(=O)c2cc(F)ccc2C)C1 (configuration not stated) | 34.1% (inactive)
CCOCCC(=O)Nc1ccc2c(c1)c(=O)n(C)n2-c1ccc2ccccc2c1 | 87.4% (inactive)
CCCCc1ccc(NC(=O)CN2C(=O)NC(Cc3ccccc3)C2=O)cc1 (configuration not stated) | -1.39% (inactive)
CCOCCCNC(=O)C(NC(=O)Cc1c[nH]c2ccccc12)c1ccc(OC)cc1 (configuration not stated) | 10.6% (inactive)
O=C(COC(=O)/C=C/c1ccc(Cl)cc1)NC1CCS(=O)(=O)C1 (configuration not stated) | 1.68% (inactive)
CC(=O)c1cccc(-c2cnc3c(NC=O)cc(-c4ccc(N(C)C)cc4)cn23)c1 | 51.7% (inactive)
Cc1ccc(NS(=O)(=O)c2cc3c(cc2C)NC(=O)CO3)cc1 | -0.465% (inactive)
COC(=O)c1c(NC(=O)COc2ccc(Cl)cc2Cl)sc2c1CC(C)(C)NC2(C)C | -99.6% (active)
O=C(COc1ccc(Br)cc1F)NC1CCN(Cc2ccccc2)CC1 | -25.9% (inactive)
C#CCOCCOCCOCCNc1nc(N2CCN(C(=O)CCCCCCCCCCNC(=O)[C@H]([C@@H](C)CC)n3cc(CCCCN=C(N)N)nn3)CC2)nc(N2CCN(C(=O)CCCCCCCCCCNC(=O)[C@H](CO)n3cc(CCCSC)nn3)CC2)n1 | -111% (active)
CCOC(=O)c1c(S(=O)(=O)NCC(=O)Nc2ccc(C)cc2)c(C)n(C)c1C | -6.41% (inactive)
COc1ccc(C(CCN(Cc2ccc(OC)c(OC)c2)C(=O)CCl)c2ccccc2)cc1 (configuration not stated) | -101% (active)
CCC(c1nnnn1Cc1ccco1)N(CCc1ccccc1)Cc1cc2cccc(C)c2[nH]c1=O (configuration not stated) | -4.44% (inactive)
CCSc1nsc(NC(=O)Nc2cccc(C(C)=O)c2)n1 | -101% (active)
COc1ccc(Nc2nc(NCc3ccco3)nc(N/N=C/c3ccccc3Cl)n2)cc1 | -12.1% (inactive)
CC1(C(=O)NCc2ccco2)Cc2c(-c3ccc4c(c3)OCO4)ccnc2O1 (configuration not stated) | 7.16% (inactive)
Cc1ccc(CC2(C)C(=O)Nc3ccc(OC(F)(F)F)cc32)cc1 (configuration not stated) | -8.4% (inactive)
CCC1Nc2ncnc(N3CCN(c4ccccc4)CC3)c2N(Cc2ccc(Cl)cc2)C1=O (configuration not stated) | -19.1% (inactive)
CC1=NOC(=O)/C1=C\c1ccccc1 | 11.9% (inactive)

SMILES | activity change
O=C(NCc1ccccc1)C1=C[C@H](C2CC2)C[C@H](OCc2ccc(CO)cc2)O1 | -25.1% (inactive)
COc1cccc2sc(N(CCCN(C)C)C(=O)CCS(=O)(=O)c3ccccc3)nc12 | -103% (active)
OCC1(Cc2ccccc2C(F)(F)F)CCN(Cc2ccncc2)CC1 | 21.9% (inactive)
Cc1cc(C)n2nc(SCC(=O)NC(=O)NCc3ccco3)nc2n1 | 34.3% (inactive)
O=C1C2C3C=CC(C4CC34)C2C(=O)N1/N=C/c1ccc(-c2ccccc2[N+](=O)[O-])o1 (configuration not stated) | 5.29% (inactive)
C[C@H]1CN([C@@H](C)CO)C(=O)c2cc(-c3ccccc3F)cnc2O[C@H]1CN(C)C(=O)C1CCOCC1 | 13.6% (inactive)
NNC(=O)COc1ccc(C2SCCS2)cc1 | 15.3% (inactive)
COCCCNC(=O)CN1C(=O)CSc2ccc(S(=O)(=O)N3CCOCC3)cc21 | -5.17% (inactive)
CC(=O)c1c(C)[nH]c(C(=O)COC(=O)CCOc2ccc(C)cc2)c1C | -89.1% (active)
CCOc1ccc(OCc2ccc(C(=O)Nc3cccc(C)n3)o2)cc1 | -69% (active)
CC1(C(=O)Nc2ccc3c(c2)OCCO3)CSCC(=O)N1CCOc1ccccc1 (configuration not stated) | -3.47% (inactive)
CCC1(CC)Cc2ccccc2-c2nc(CCl)[nH]c(=O)c21 | 38.6% (inactive)
CCC(C)N1C(=O)S/C(=C/c2ccc(Sc3nc4ccccc4[nH]3)o2)C1=O (configuration not stated) | -96.1% (active)
COC(=O)c1ccc2nc(-c3ccc(C)cc3)c(Cc3ccc(OC)cc3C)n2c1 | 16% (inactive)
NC(=S)NN=C1CCCC(C(F)(F)F)C1 (configuration not stated) | 4.88% (inactive)
Cc1ccc(-c2cnc(C(O)c3cccc(C)c3C)[nH]2)cc1 (configuration not stated) | -19.2% (inactive)
CN(C)c1ccc(/C=N/NC(=O)c2ccc(Cn3cc(Br)cn3)o2)cc1 | -53% (active)
O=C(NCC(F)(F)F)c1ccc(S(=O)(=O)NCCc2ccc3c(c2)OCCO3)cc1 | -14.1% (inactive)
CC(=NNC(N)=O)C1CC2CCC1CC2 (configuration not stated) | -5.84% (inactive)
CCc1nnc(NC(=O)c2ccco2)s1 | 10% (inactive)
CCN1/C(=C\c2ccc3ccccc3[n+]2CC)Sc2cc(C)ccc21 | -99.7% (active)
COC(=O)C[C@@H]1C=C[C@@H](NC(=O)c2cccnc2)[C@@H](CO)O1 | 2.57% (inactive)

SMILES | activity change
CC1CN(C(=O)CCC(=O)NC2CCN(Cc3ccccc3)CC2)c2ccccc2O1 (configuration not stated) | -3.91% (inactive)
Cc1cccc(C)c1N1CCN(S(=O)(=O)N2CCCCC2)CC1 | -53.3% (active)
O=[N+]([O-])c1ccc2[nH]c3c(c2c1)CCCC3O (configuration not stated) | -14.8% (inactive)
CC1C(=O)Nc2ccccc2N1C(=O)c1ccc(F)cc1F (configuration not stated) | 10.1% (inactive)
CCN1CCCC1CNC(=O)c1cc2cc(OC)c(OC)cc2[nH]1 (configuration not stated) | -7.87% (inactive)
COc1ccccc1CNC(=O)Cn1c(=O)oc2cc(Cl)ccc21 | -3.46% (inactive)
COc1ccccc1-n1c(SCC(=O)Nc2ccc(Cl)cc2)nc(O)c(Cc2ccccc2)c1=O | 0% (inactive)
COc1ccc(OCc2cc(C(=O)N3CCCC3)no2)c2ccccc12 | 0% (inactive)
CCOc1ccc(C(C)=O)cc1COC(=O)CN1C(=O)NC2(CCCC2)C1=O | -1.02% (inactive)
CCCC(=O)N1CCC1(C)C(=O)NCc1ccc(SC)cc1 (configuration not stated) | 21.3% (inactive)
Cc1cc(C)n(-c2nc(C(F)(F)F)nc3ccccc23)n1 | 21.5% (inactive)
COc1ccc(N/C=C(\C2OC(=O)c3ccccc32)[N+](=O)[O-])cc1 (configuration not stated) | -0.0924% (inactive)
COc1cccc(/C=N\Nc2nncc(-c3ccccc3)n2)c1 | -16.6% (inactive)
Oc1cccc(C2c3[nH]c4ccccc4c3CCN2Cc2cnn(-c3ccccc3)c2)c1 (configuration not stated) | -64% (active)
Cc1sc2ccccc2c1CNC[C@H]1O[C@@H](n2ccc(=O)[nH]c2=O)[C@H](O)[C@@H]1O | -9.54% (inactive)
O=C(NC1=CC(=O)c2ccccc2C1=O)c1ccccc1 | -96.1% (active)
COc1ccc(CNC(=O)CN2C(=O)NC3(CCCc4sccc43)C2=O)cc1 (configuration not stated) | 8.42% (inactive)
Fc1cnc(N2CCOCC2)nc1NCc1ccccc1 | 38.4% (inactive)
Cc1ccn(-c2cccc(-n3ccc(C)n3)n2)n1 | 25.2% (inactive)
Nc1nc2cc(Cl)ccc2n1N | 32.9% (inactive)
O=C(NCc1cccc(C(F)(F)F)c1)c1ccc2sc(COCCO)nc2c1 | 28.9% (inactive)
Cc1cccc2cc(CN(Cc3cccs3)C(c3nnnn3C3CCCC3)C(C)C)c(=O)[nH]c12 (configuration not stated) | 0% (inactive)

SMILES | activity change
O=C(CSc1cccc[n+]1[O-])c1ccc(Cl)cc1 | -5.03% (inactive)
O=C(Nc1ccnn1C1CCN(C/C=C/c2ccc(F)cc2)CC1)C1CCCC1 | -71.6% (active)
CSc1ncccc1C(=O)N1CCCC(Nc2ccc(F)c(F)c2)C1 (configuration not stated) | 43.2% (inactive)
COC(=O)c1ccccc1N=Nc1c(C)[nH][nH]c1=O | 1.34% (inactive)
Cn1c(NCc2cccnc2)nc2cc(-c3ccc(F)cc3)sc2c1=O | 4.79% (inactive)
Cc1cc(C)c(NC(=O)C[N+](C)(C)CC(O)COc2cccc3ccccc23)c(C)c1 (configuration not stated) | -86% (active)
CCOc1ccc(CN2CCCN(C)CC2)cc1 | 14.6% (inactive)
Cn1ncc([N+](=O)[O-])c1C(=O)Nc1cc(Cl)ccc1Cl | -5.95% (inactive)
Cc1ccccc1-c1nc(NC(C)C)nc2cc(-c3ccccc3)sc12 | 19.3% (inactive)
Cn1nc(-c2ccccc2)c2cc([N+](=O)[O-])ccc21 | -13.7% (inactive)
Cc1cc(=O)oc2cc(NC(=O)C3CC(=O)N(Cc4ccccc4)C3)ccc12 (configuration not stated) | 0% (inactive)
COC(=O)c1ccc(C2C(Oc3ccccc3C)C(=O)N2CCc2ccc(OC)c(OC)c2)cc1 (configuration not stated) | -21.3% (inactive)
CCCc1cc(=S)n2c([nH]c3ccccc32)c1C#N | -9.7% (inactive)
O=C(COC(=O)COc1ccccc1F)Nc1cccc(S(=O)(=O)N2CCCCC2)c1 | -4.52% (inactive)
O=c1[nH]c2c(c(=O)n1-c1ccccc1)CCO2 | 0% (inactive)
O=[N+]([O-])c1cccc(/C=N/Nc2ncc(Br)cn2)c1 | -8.3% (inactive)
CCOC(=O)[C@]12CCC=C1N(Cc1ccccc1)C(=O)[C@H](CC(=O)N1CCCC1)C2 | 48.2% (inactive)
O=C(Nc1cccnc1)c1cc([N+](=O)[O-])ccc1Cl | 0% (inactive)
N#Cc1ccc(OCC(=O)Nc2nc(-c3ccccn3)cs2)cc1 | 69.5% (inactive)
O=S(=O)(/N=C(/Nc1ccccc1)c1ccccc1)c1cccs1 | -18.2% (inactive)
CC1(C(=O)NS(=O)(=O)c2ccccc2Cl)CCN1C(=O)c1cccc(F)c1 (configuration not stated) | 22.3% (inactive)
